HCMV antiviral: inhibitors of human cytomegalovirus; AID 1259415; HFF cells, HCMV-luciferase reporter, 72 h; active compounds read low; activity change, negative = inhibition, % at 57.5 µM; actives 4.5% (n = 410,000); in the data active = activity change below about -60%; inconclusive = no clear call, values can overlap the other calls; inactive = above about -39%; also: % is scaled to controls: 0 for no effect and ±100 for the full control effect
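Human foreskin fibroblasts infected with luciferase-reporter HCMV at MOI 1 PFU/cell, compounds at two doses. Luciferase measured 72 h post infection; normalized to buffer-only basal and Salinomycin (10uM) controls.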
SARS PLP yeast: blocks SARS-CoV papain-like protease in a yeast assay; S. cerevisiae expressing SARS-CoV PLpro, growth rescue; AID 485353; Potency, µM (titrated, usually from 32.9 µM), for the others: top-dose activity, positive = growth rescue, actives largely listed as activators; actives 0.19% (n = 330,000); calls by dose curve; also: potency is read from the fitted curve at half-maximal effect; 0% is about no effect; nearly all actives have a fitted effect of over 55% in size
HCV inh: inhibitors of hepatitis C virus infection; Huh7.5.1 HCVcc-Cre infection, luciferase reporter, 44 h; Potency, µM (highest dose often 41.8 µM), for inactives: at the top dose activity change, negative = inhibition, usual class: inhibitors; actives 3.4% (n = 340,000); AID 651820; active = well fitted inhibition curve with a large enough effect; inconclusive = small, poorly fitted or top-dose-only effect, or another doubt; inactive = no such curve, though single readings can be large or run the other way; also: potency is read from the fitted curve at half-maximal effect; % is scaled to controls: 0 for no effect and ±100 for the full control effect
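Cells seeded at 1,000/well and cultured 4 h, then compounds added followed by HCVcc-Cre virus (~0.5 moi). After 44 h further culture, luciferase substrate was added, plates held 15 min at room temperature, and luminescence read for 15 sec.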
FMDV inh: foot and mouth disease virus antiviral activity. FMDV antiviral cell-based qHTS. Potency, µM (top dose mostly 57.9 µM), without a hit: at the top dose activity change, negative = inhibition, usual class: inhibitors. actives 1.2% (n = 410,000). AID 1159524; calls by dose curve; tested in HEK293T cells; also: read-out not given here; potency is read from the fitted curve at half-maximal effect; % is scaled to controls: 0 for no effect and ±100 for the full control effect; nearly all actives have a fitted effect of over 45% in size
MARV entry inh: Marburg virus entry inhibition. Marburg virus pseudotyped entry inhibition, cell reporter. Potency, µM (series often up to 37.8 µM), for inactives: at the top dose activity change, negative = inhibition, most hits filed as inhibitors. AID 540276. actives 1.8% (n = 300,000); calls by dose curve; tested in HEK293 cells; also: potency is read from the fitted curve at half-maximal effect; % is scaled to controls: 0 for no effect and ±100 for the full control effect
LASV entry inh: Lassa virus entry inhibition; Lassa virus pseudotype entry inhibition, cell reporter; Potency, µM (doses to about 37.9 µM), for the others: at the top dose activity change, negative = inhibition, usual class: inhibitors; actives 1.2% (n = 300,000); calls by dose curve; tested in HEK293 cells; also: potency is read from the fitted curve at half-maximal effect; % is scaled to controls: 0 for no effect and ±100 for the full control effect; nearly all actives have a fitted effect of over 50% in size
The depositor's hits bear a star; ? = inconclusive; / = no result given; + = active, no number; ! = a repeat was not active; [ ] = remark or other dose. An excerpt weighted towards active compounds, which were near 8% of everything screened.

SMILES | HCMV antiviral | SARS PLP yeast | HCV inh | FMDV inh | MARV entry inh | LASV entry inh
Cc1csc(NC(=O)c2ccc3c(c2)OCO3)n1 | 43 | -4% | 0% | 12% | ? | 7.1µM*
COC(=O)c1ccccc1-c1cc(C)cc2c1OC(CNC(=O)C1CCCO1)C2 (stereo unspecified) | / | / | / | -2% | / | /
COc1ccc(S(=O)(=O)Nc2cc3c4c(oc3c3ccccc23)CC(C)(C)CC4=O)cc1 | -20 | -1% | ? | 20% | 15µM* | ?
Cc1ccccc1N=Nc1c(C)[nH]n(C(N)=S)c1=O | -36 | 4% | 25% | 10% | -1% | 18%
O=C(NCc1ccccc1CN1CCCCC1)c1ccc(Cl)cc1N1CCCC1=O | -6 | 3% | 11% | -16% | / | /
OCC1CCCN(c2nc3cc4c(cc3cc2CNCc2cccc(C(F)(F)F)c2)OCO4)C1 (stereo unspecified) | / | / | / | 0% | / | /
CCOC(=O)N1CCC(NS(=O)(=O)c2cc3c(cc2Cl)NC(=O)CO3)CC1 | 17 | 0% | -21% | -23% | -27%[46.1 µM] | 1.8µM*
CCOC(=O)c1[nH]c2c(c1C)C(=O)CC(c1ccco1)C2 (stereo unspecified) | -81* | -7% | ? | 0% | / | /
CCOC(=O)[C@@H]1[C@H]2COc3ccc(Br)cc3[C@H]2N2C(=O)N(c3ccc(Br)cc3)C(=O)[C@]12C | / | 0% | 32µM* | -17% | / | /
CCOc1ccccc1N1CCN(C(=O)C2c3ccccc3Oc3ccccc32)CC1 | -17 | -23% | ? | -4% | ? | 7.1µM*
COc1ccc(C2=Nn3c(nnc3-c3ccccn3)SC2)cc1 | 11 | 1% | -29% | -21% | 1% | -6%
Cc1nn(-c2ccccc2)c(OC(=O)c2ccc(Br)cc2)c1S(=O)(=O)c1ccccc1 | 1 | / | / | 14% | 5%[46.1 µM] | -4%[46.1 µM]
O=c1[nH]c(NCCO)nnc1Cc1ccccc1 | -12 | 0% | 14% | -6% | / | /
CN1CCN(C(=O)c2cc3nc(-c4ccccc4)cc(-c4ccccc4)n3n2)CC1 | -2 | -3% | 11µM* | 73% | -19% | 14%
Cc1cc(Nc2sc(C(=O)c3ccc(F)cc3)c(N)c2C(=O)Nc2ccc(F)cc2)ccc1Cl | -108* | / | / | 10µM* | / | ?
CN(C)CC(C)(C)CNC(C(=O)Nc1ccc(Cl)cc1C(F)(F)F)c1ccccc1 (stereo unspecified) | 12 | 1% | -25% | -8% | ? | 2%[46.1 µM]
CCCCN(CC)CCCNC(=O)C1CCN(c2nc3ccc(CC)cc3s2)CC1 | -98* | / | / | -3% | ? | ?
COc1ccc(OC)c(CCNC(=O)c2cc3c(=O)n(C)c4ccccc4c3n2C)c1 | -105* | / | / | ? | 13%[46.1 µM] | ?
N[C@H](C(=O)O)[C@H]1C[C@H]1C(=O)O | / | / | / | -9% | / | /
Cc1n[nH]c(C)c1N1C(=O)c2cccc3c(Br)ccc(c23)C1=O | -3 | -8% | ? | -2% | -18% | ?
CC(CCc1ccc(O)cc1)N1CCC(Oc2ccc(C(=O)N3CCCC3)cc2)CC1 (stereo unspecified) | -60* | -3% | -1% | -4% | 2% | 14%
COC(=O)c1ccc(OS(=O)(=O)N(C)C)cc1 | -8 | -7% | -13% | 54% | / | /
CCCc1ncc(CN2CCC(C(=O)Nc3cccc(-c4cscn4)c3)CC2)cn1 | -25 | -4% | 11µM* | -27% | / | /
Cc1cccc(N2CCN(C(=O)c3ccc4c(c3)c(C)c(C)n4C)CC2C)c1 (stereo unspecified) | +! | -10% | ? | 1% | / | 25%[46.1 µM]
CCOC(=O)c1ccc(NC(=O)c2c(NCc3sccc3C)sc3c2CCC(C)C3)cc1 (stereo unspecified) | -19 | / | / | 17% | / | ?
SMILES | HCMV antiviral | SARS PLP yeast | HCV inh | FMDV inh | MARV entry inh | LASV entry inh
COc1ccccc1N/C=C/c1onc(C)c1[N+](=O)[O-] | -5 | -4% | 0% | ? | / | /
CCc1nn2c(=O)cc(COC(=O)c3ccc(NC(=O)c4cccs4)cc3)nc2s1 | 13 | / | / | -21% | / | 18%[46.1 µM]
COc1cccc(Cn2c(=O)n(CCc3ccccc3)c(=O)c3c2c2cc(OC)ccc2n3C)c1 | 21 | / | / | -8% | / | -1%[46.1 µM]
O=S1(=O)N=C(c2ccccc2)c2ccccc21 | 6 | / | -16% | 6% | 14%[46.1 µM] | 0%[46.1 µM]
COc1cc(/C=C2\C(=N)N3N=CSC3=NC2=O)cc(Br)c1OC(=O)c1ccco1 | -11 | -1% | 17% | -14% | / | /
COc1cccc(-n2c(N)cc(=O)nc2SCC(=O)N2CCN(c3ccccc3)CC2)c1 | -7 | 3% | / | 2% | -9% | 2%
O=C(COc1ccc(Br)cc1)Nc1ccc(NC(=O)c2ccccc2)cc1 | -68* | 2% | / | 40% | -29% | -1%
CCOC(=O)c1ccc(NC(=S)N(CCCN2CCCC2)Cc2ccco2)cc1 | -32 | -2% | 10µM* | 8% | ? | 0%
CCN1CCN(C(=O)c2cnn(-c3cccc(Cl)c3)c2C2CCN(C(=O)OC(C)(C)C)CC2)CC1 | 8 | / | / | -13% | / | 7.1µM*
Cc1ccc(Cl)cc1N1CCN(C(=O)C2CCN(c3nnc(-n4cccc4)s3)CC2)CC1 | ? | -17% | 13µM* | ? | / | /
COc1ccccc1CNC(=O)c1cccc(NC(=O)c2ccccc2)c1 | ? | -2% | 14µM* | -27% | / | /
COc1cccc(-n2ccnc2SCC(=O)Nc2cccc(C)c2C)c1 | -5 | / | / | -30% | / | -30%[46.1 µM]
Cn1ccsc1=NC(=O)c1ccccc1F | -17 | -3% | 9% | 44% | ? | -2%
COc1cc([C@H]2NC(=O)C[C@@H]2C(=O)O)ccc1OC(C)C | -13 | / | / | / | / | /
CC1CC2(C)Oc3ccccc3CC2C(C)C1CNCCCN(C)C (stereo unspecified) | -99* | -2% | ? | ? | ? | ?
O=C(NCC(c1ccccc1)c1ccccc1)c1nn(-c2ccccc2Cl)nc1CO | -92* | / | / | ? | -28%[46.1 µM] | ?
C/C=C/c1ccc(OCC(=O)Nc2cc(OC)c(OC)c(OC)c2)c(OC)c1 | -29 | -4% | ? | ? | ? | 10µM*
CC(C)Cn1c(C(C)C)nc([N+](=O)[O-])c1S(=O)(=O)c1ccc(F)cc1 | -72* | 0% | ? | 16µM* | ? | -25%
Cc1ccc(-c2cn(S(=O)(=O)c3cccc4nsnc34)nc2N)cc1 | -30 | / | ? | ? | ? | 0%
O=c1ccc2ccccc2c2ccccc12 | -99* | / | / | 13µM* | / | /
COc1cc2c(c(OC)c1O)-c1ccc(OC)c(=O)cc1C(NC(=O)C(F)(F)F)CC2 (stereo unspecified) | -90* | / | -10% | -10% | ? | ?
CC(OC(=O)C1=NN(c2ccccc2)C(=O)CC1)C(=O)NC1CCCCC1C (stereo unspecified) | -1 | -1% | 13% | -6% | / | /
COc1ccc(-[n+]2c(-c3ccccc3)cc(-c3ccccc3)cc2-c2ccccc2)cc1 | -97* | 9% | ? | 3.2µM* | / | /
Cn1c(-c2csc(-c3cccc(C(F)(F)F)c3)n2)n[nH]c1=S | -84* | 1% | 8% | 8% | 14% | 15%

Bioassay records from PubChem.
